Values joined by “and” are separate entries in the source; they are usually repeats but may differ in a detail not shown here. Equal values may be shown once. Results filed as inconclusive are left out. Unmarked numbers belong to inactive results. Active and inactive are the calls of the source. Calls follow the shape of the full dose curve.
Key:
[1] = molecular target: Bile acid receptor (Homo sapiens) (UniProt Q96RI1); test: qHTS assay for small molecule agonists of farnesoid X receptor signaling (AID 588527); settings: HEK293T FXR-UAS-bla, beta-lactamase ratio, 16 h; activation: stronger effect = higher value;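 also: series mostly up to about 77 µM; 0% = vehicle basal and 100% = reference agonist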
Chain of Bile acid receptor (Homo sapiens) (Q96RI1 whole entry, looked up): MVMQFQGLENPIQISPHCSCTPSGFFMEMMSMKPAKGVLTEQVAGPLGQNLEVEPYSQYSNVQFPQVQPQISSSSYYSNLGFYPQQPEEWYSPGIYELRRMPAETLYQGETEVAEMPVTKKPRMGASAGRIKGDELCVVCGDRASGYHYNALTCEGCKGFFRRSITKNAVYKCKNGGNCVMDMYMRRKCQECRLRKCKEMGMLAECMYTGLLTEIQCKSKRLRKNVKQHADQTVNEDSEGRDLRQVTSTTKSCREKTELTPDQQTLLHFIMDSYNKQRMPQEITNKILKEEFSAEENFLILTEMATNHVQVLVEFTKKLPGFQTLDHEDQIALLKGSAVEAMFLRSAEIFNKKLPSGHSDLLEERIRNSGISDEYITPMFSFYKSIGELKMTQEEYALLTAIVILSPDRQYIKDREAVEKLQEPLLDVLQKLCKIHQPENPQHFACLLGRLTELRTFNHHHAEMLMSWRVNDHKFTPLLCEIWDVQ
Procedure, shortened: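 Agonist-mode beta-lactamase reporter in GeneBLAzer FXR-UAS-bla HEK293T cells, titration up to 92 uM, 16 h exposure at 37 C, CCF4 fluorescence. Response scaled to DMSO (0%) and 100 uM chenodeoxycholic acid (100%), then Hill-fitted for EC50 and efficacy.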

[2] = molecular target: Peroxisome proliferator-activated receptor delta (Homo sapiens) (UniProt Q03181); test: qHTS assay for small molecule agonists of peroxisome proliferator-activated receptor delta signaling (AID 588534);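 also: 0% = DMSO basal wells and 100% = positive control agonist at 10 µM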
Chain of Peroxisome proliferator-activated receptor delta (Homo sapiens) (Q03181 whole entry, looked up): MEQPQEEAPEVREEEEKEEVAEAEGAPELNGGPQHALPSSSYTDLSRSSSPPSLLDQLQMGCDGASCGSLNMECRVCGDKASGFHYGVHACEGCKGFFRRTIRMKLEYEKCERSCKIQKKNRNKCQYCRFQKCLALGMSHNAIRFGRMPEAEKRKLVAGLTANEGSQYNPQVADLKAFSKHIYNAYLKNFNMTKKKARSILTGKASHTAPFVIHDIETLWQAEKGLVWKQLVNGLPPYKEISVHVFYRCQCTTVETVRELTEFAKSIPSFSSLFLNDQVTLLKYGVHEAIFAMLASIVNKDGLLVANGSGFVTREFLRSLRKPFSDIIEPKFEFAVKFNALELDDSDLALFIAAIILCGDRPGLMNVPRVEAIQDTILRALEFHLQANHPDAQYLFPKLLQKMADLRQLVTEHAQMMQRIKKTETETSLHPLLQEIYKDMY
Procedure, shortened: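 Agonist-mode qHTS; reporter cells, 5 hrs 37 C pre-incubation; compound titration, 18 hrs 37 C; CCF4 dye, 2 hrs RT; fluorescence read. EC50/efficacy via Hill fit.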

Row | SMILES | activation [1] | outcome [2]
1 | CCCCCCCCOC(=O)c1cc(O)c(O)c(O)c1 | 5.29% | inactive
2 | CCCCOCCOCCOCCCC | -0.244% | inactive
3 | C=Cc1ccc(P(c2ccccc2)c2ccccc2)cc1 | -1.25% | inactive
4 | CC(COc1ccc(C(C)(C)C)cc1)OS(=O)OCCCl (stereo not given) | 3.02% | inactive
5 | C=CC(=O)OCCCCCCOC(=O)C=C | -0.189% | inactive
6 | O=C(O)CCCCCCCCC(=O)O | -3.53% | inactive
7 | CC(=C/C=C/C(C)=C/C=C/C=C(C)/C=C/C=C(C)/C=C/C(=O)O)/C=C/C(=O)O | -1.08% | inactive
8 | Oc1c(Cl)cc(Cl)c(Cl)c1Cl | -1.79% and -2.07% | inactive
9 | Nc1c(Cl)cc(Cl)cc1Cl | 0.611% | inactive
10 | O=C1OC(O)C(C(Cl)Cl)=C1Cl (stereo not given) | 16.6% | inactive
11 | CC(C)CCC[C@@H](C)[C@H]1CC[C@H]2[C@@H]3CC=C4C[C@@H](O)CC[C@]4(C)[C@H]3CC[C@]12C | 0.612% | inactive
12 | C1OCOCO1 | -0.63% | inactive
13 | COC(=O)c1ccccc1S(=O)(=O)NC(=O)Nc1nc(OC(F)F)cc(OC(F)F)n1 | 2.12% | inactive
14 | O=C(O)CNC(=O)c1ccc([N+](=O)[O-])cc1 | 1.14% | inactive
15 | C[Si](C)(C)Cl | 1.08% | inactive
16 | CCCC[O][Al]([O]CCCC)[O]CCCC | 1.48% | inactive
17 | CC(O)CO (stereo not given) | 1.32% and -0.791% | inactive
18 | CCCCC | -0.0908% | inactive
19 | CC(C)Cc1nccs1 | -0.154% | inactive
20 | Cc1ccc(N)c(S(=O)(=O)O)c1 | 4.47% | inactive

Row | SMILES | activation [1] | outcome [2]
21 | C=CC(=O)OCC[N+](C)(C)C | -2.87% | inactive
22 | OCC(CO)(CBr)CBr | -0.248% | inactive
23 | CCOC(C)(C)C | 2.11% | inactive
24 | O=C=Nc1ccc(Cc2ccc(N=C=O)cc2)cc1 | 3.57% and 0.965% | inactive
25 | C[C@]12CCC(=O)C=C1CC[C@@H]1[C@@H]2[C@@H](O)C[C@]2(C=O)[C@@H](C(=O)CO)CC[C@@H]12 | 1.4% | inactive
26 | Cc1c(N)cccc1Cl | -0.769% | inactive
27 | CCCCCC/C(C=O)=C\c1ccccc1 | -2.14% | inactive
28 | CCNc1nc(NC(C)CC)nc(OC)n1 (stereo not given) | -1.27% | inactive
29 | CCCCCCCCCCCCO | -2.63% | inactive
30 | C=CC(=O)OCCOCCOCCOCCOC(=O)C=C | 26.3% | inactive
31 | O=c1[nH]c(=O)c2[nH]cnc2[nH]1 | -9.18% | inactive
32 | O=C=NCCCCCCN=C=O | 0.566% | inactive
33 | Cc1ccc(Cl)cc1 | -1.75% | inactive
34 | C=CC(=O)NC(C)C | -0.191% | inactive
35 | C1CCOC1 | -4.53% | inactive
36 | CNC(=O)c1ccccc1 | 3.12% | inactive
37 | CCCCCO | -1.91% | inactive
38 | CC(C)(C)c1cccc(C(C)(C)C)c1O | -3.57% | inactive
39 | C=Cc1ccc(C=C)cc1 | -3.75% | inactive
40 | CCc1ccccc1O | -1.44% | inactive

Row | SMILES | activation [1] | outcome [2]
41 | CC(C)(C)c1ccc(C(=O)O)cc1 | -9.49% | inactive
42 | CCCCOCCO | -0.315% and -0.896% and 3.38% | inactive
43 | CC(CCC(=O)O)(c1ccc(O)cc1)c1ccc(O)cc1 | -2.09% and 0.383% | inactive
44 | Nc1cc(Cl)c([N+](=O)[O-])cc1O | -1.43% | inactive
45 | CCOC(=O)NCCOc1ccc(Oc2ccccc2)cc1 | 2.99% | inactive
46 | IC(I)I | 0.284% and 0.834% | inactive
47 | OCc1cccc(Oc2ccccc2)c1 | -0.998% | inactive
48 | C=CC(=O)CC | 3.81% | inactive
49 | C=C(C)C(=O)OC | -1.27% | inactive
50 | Cc1ccc(C)cc1 | -1.18% | inactive
51 | C[Si](Cl)(Cl)[Si](C)(Cl)Cl | 5.31% | inactive
52 | C#CCOC(=O)[C@@H](C)Oc1ccc(Oc2ncc(Cl)cc2F)cc1 | -1.83% | inactive
53 | O=C(O)C(Oc1ccc(Cl)cc1)Oc1ccc(Cl)cc1 | -1.96% | inactive
54 | Cc1ccc(C)c(N)c1 | -1.33% | inactive
55 | COc1nc(C)nc(NC(=O)NS(=O)(=O)c2ccccc2OCCCl)n1 | -2.13% | inactive
56 | O=[N+]([O-])c1ccc(CCO)cc1 | -0.12% | inactive
57 | CCCCC/C=C/C=C/C=O | 3.19% and -0.429% | inactive
58 | CNc1nc(=O)n(C2CCCCC2)c(=O)n1C | -6.04% | inactive
59 | CC(/C=C/C=C(C)/C=C/C(=O)O)=C\C=C\C=C(C)\C=C\C=C(C)\C=C\C(=O)O | 3.47% | inactive
60 | OCl | 1.09% | inactive
